Where “and” joins values, the source holds several entries; their conditions need not be identical. Identical values can stand only once. In all, about 420,000 compounds went through this assay and about 64,000 (15%) were called active. Not shown: some 27% with an inconclusive outcome. Calls come from the whole dose curve; as a rule, active = well fitted inhibition curve with a large enough effect; inconclusive = small, poorly fitted or top-dose-only effect; inactive = flat fitted curve, though single readings scatter. Not all results are given here. A call without a number means that no potency is given here. More than one record can exist for a structure, and the calls need not agree.
Test: qHTS for Inhibitors of human tyrosyl-DNA phosphodiesterase 1 (TDP1): qHTS in cells in absence of CPT; note: nearly all actives have a fitted effect of over 55% in size
Conditions: DT40 Tdp1-/- hTDP1 cells, no CPT, ATP luminescence, 48 h; activity change, negative = growth inhibition: at 46.2 µM (top of the series)
How it was run: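 Readout: luminescence from CellTiter-Glo after 30 min in the dark at RT. Cells: DT40 Tdp1-/- with stable hTDP1, 400/well. Exposure: compounds alone, ≥48 hr, 37 °C.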
Potency is the fitted concentration of half-maximal effect.

Structure (SMILES)	Potency
COC(=O)Nc1ccc(S(=O)(=O)Nc2cc(OC)nc(OC)n2)cc1	inactive
Cc1nnc(SCC(=O)NC2CCCC2)s1	inactive
CCOC(=O)CNC(=O)CSc1ncccc1-c1nc2ccccc2[nH]1	inactive
CC(=O)Nc1cccc(C(=O)OCC(=O)c2ccc3c(c2)OCO3)c1	inactive
NC(=O)NC(=O)C(OC(=O)CCNS(=O)(=O)c1ccccc1)c1ccccc1 (stereo unspecified)	inactive
Cc1ccc(C)c(NS(=O)(=O)c2c(C)[nH]c(C)c2C(=O)N2CCCCC2)c1	inactive
COc1cc(OC)c2ccc(=O)oc2c1C(CCN1CCN(c2ccccc2)CC1)c1ccc2c(c1)OCO2 (stereo unspecified)	16.4 µM (active)
Cc1ccc2c(c1)C1CN(C)CCC1N2C(=O)c1ccccc1NS(=O)(=O)c1ccc(F)cc1C (stereo unspecified)	inactive
CCOC(=O)c1c(S(=O)(=O)NCC(=O)Nc2ccc(C)cc2)c(C)n(C)c1C	inactive
CCc1cc(-c2nnn(CCC3COCCO3)c2CC)ccc1-c1cn(Cc2ccc3ccccc3c2)nn1 (stereo unspecified)	5.8 µM (active)
CCN(C(=O)COC(=O)c1ccccc1O)c1cccc2ccccc12	inactive
CCCC(=O)C1=C(N(C)c2ccccc2)CC(C)(C)C(C(=O)OC)C1=O (stereo unspecified)	inactive
Cc1noc(C)c1CSCC(=O)Nc1ccc(Br)cc1Cl	10.3 µM (active)
CCCOc1ccc(C2c3c(oc4cc(C)c(C)cc4c3=O)C(=O)N2CCCN2CCOCC2)cc1 (stereo unspecified)	inactive
COc1ccc(CC(=O)NCc2nnc(SCC(=O)Nc3nccs3)n2C)cc1	inactive
Cc1cc(=O)oc2cc(OC(C)C(=O)Nc3ccc(N4CCOCC4)cc3)ccc12 (stereo unspecified)	inactive
Cc1cccc(C)c1NC(=O)CNC(=O)c1ccc2c(c1)OCCO2	inactive
CC(C)NC(=S)N1CCN(S(C)(=O)=O)CC1	inactive
COC1=NC2=NCCN2C(OC)=N1	inactive
CC12CCCCC1=CC(=O)CC2 (stereo unspecified)	inactive
Cc1ccc(CNS(=O)(=O)CCNC(=O)c2ccccc2)cc1	inactive
O=C(c1cc(-c2cccc(O)c2)on1)N1CCc2ccccc2C1	inactive
NC(Cc1ccccc1)c1csc(Nc2cc(Oc3ccccc3)ncn2)n1 (stereo unspecified)	16.4 µM (active)
Cc1cccc(OCCC(=O)OCc2csc(CC(=O)Nc3ccccc3C)n2)c1	inactive
O=C(NCCc1nnc2ccc(SCC(=O)N3CCOCC3)nn12)c1ccccc1	inactive
COc1cccc(-c2nc(CS(=O)(=O)CC(=O)N3CCN(c4cc(C)ccc4C)CC3)c(C)o2)c1	3.66 µM (active)

Structure (SMILES)	Potency
Cc1ccc(C)c(S(=O)(=O)N2CCN(C(=O)Nc3ccccc3)CC2)c1	inactive
O=C(CSc1n[nH]c(-c2cccnc2)n1)Nc1ccc(Cl)cc1	inactive
Cc1onc(-c2ccccc2Cl)c1C(=O)OCc1nnc(-c2ccccc2)o1	23.1 µM (active)
Cc1oc2ccc(O)c(CN3CCCCC3)c2c1C(=O)Nc1cccc(C(F)(F)F)c1	23.1 µM (active)
CC(=O)[C@@]12O[C@@H]1C[C@H]1[C@@H]3CC[C@H]4C[C@@H](O)CC[C@]4(C)[C@H]3CC[C@@]12C	inactive
CN(CCOc1ccccc1)Cc1nc2cc(Cl)ccc2c(=O)[nH]1	inactive
CNC(=O)c1ccsc1NC(=O)c1ccc(S(=O)(=O)N2CCOCC2)cc1	23.1 µM (active)
N#C/C(=C\c1ccc(O)c(O)c1)C(N)=O	inactive and 29.9 µM (active)
O=C(OCc1nc2ccccc2[nH]1)C1CCCCC1	inactive
COc1ccc(CCNC(=O)COC(=O)c2cnc(Cl)c(Cl)c2)cc1	inactive
CC(=O)Nc1ccc(NC(=O)CCCNC(=O)c2ccc(Cl)cc2)cc1	inactive
CC1CC(C)(C)NC(=S)N1CCC(=O)N1CCN(Cc2ccccc2)CC1 (stereo unspecified)	inactive
CCCCc1nnc(NC(=O)CSc2nc(N)cc(=O)[nH]2)s1	inactive
Cc1cc(C(=O)NC2CCN(Cc3ccccc3)CC2)n[nH]1	inactive
O=C(N1CCOCC1)N(Cc1ccccc1)c1ccccn1	inactive
O=C(OCc1cn([C@@H]2C[C@H](c3ccc(Cl)cc3)N(Cc3cccs3)C[C@H]2O)nn1)c1ccccc1	inactive
COC(=O)/C(NC(C)=O)=C(\C)c1ccc(Cl)cc1	inactive
COc1ccc(Cc2nnc(SC)[nH]c2=O)cc1	inactive
CN(Cc1ccccc1)C(=O)[C@@H]1CCCN1C(=O)[C@@H]1CCCN1C(=O)c1c(F)cccc1F	inactive
CC(=O)OC[C@@H]1CN(Cc2ccccc2)C[C@H](n2cnc3c(NCc4ccco4)ncnc32)O1	inactive
COc1cccc(NC(=O)Cn2c3ccc(F)cc3c3nc4n(c(=O)c32)CCS4)c1	inactive
Cc1ccc(C)c(N2CCN(C(=O)CCCCCn3c(=S)[nH]c4ccc(N5CCOCC5)cc4c3=O)CC2)c1	2.91 µM (active)
O=C(O)CCC(=O)O	inactive
O=C(Nc1ncccn1)c1cccs1	inactive
Nc1nnc(SCCN2C(=O)c3ccccc3S2(=O)=O)s1	inactive
Nc1ccc(SCCN2C(=O)c3ccccc3C2=O)cc1	inactive

Structure (SMILES)	Potency
Cc1cc(C)n2nc(C(=O)Oc3ccc4c(c3)OCO4)nc2n1	inactive
Cc1nn(CCCC(=O)NCc2ccccc2Cl)c(=O)c2nccn12	inactive
COc1ccc(CCNc2nc3ccc(C)cc3n3cnnc23)cc1OC	16.4 µM (active) and 23.1 µM (active)
C/C(=N\NC(=O)c1cccc(N2CCCC2=O)c1)c1ccc(N)cc1	inactive
COc1ccc(/C(C)=N\NC(=O)c2ccc(-c3ccccc3)cc2)c(F)c1	inactive
O=C(NNC(=S)NCCCN1CCOCC1)c1ccncc1	inactive
CC1CCCCC1NC(=O)c1cc(=O)[nH]c2ccccc12 (stereo unspecified)	inactive
c1ccc2c(NC3C4CC5CC(C4)CC3C5)nc(N3CCOCC3)nc2c1 (stereo unspecified)	20.6 µM (active)
Oc1cccc(/C=N/Nc2ccc(Cl)nn2)c1O	0.13 µM (active)
CCOCCCNCc1cc(Br)ccc1OCC	inactive
CCCSC1=C(C#N)C(c2ccccc2C)C(C(=O)OC)C(=O)N1 (stereo unspecified)	inactive
O=C(Nc1nnc(COc2ccccc2)s1)Nc1ccccc1F	inactive
COc1ccccc1C1C2=C(COC2=O)Nc2cc3c(cc21)OCO3 (stereo unspecified)	inactive
Cn1c(=O)c2ccccc2n(CC(=O)Nc2ccc3c(c2)OCCO3)c1=O	9.2 µM (active)
COC(=O)c1ccc(NCc2cc(O)ccc2O)cc1	4.61 µM (active)
FC(F)(F)c1nc(-c2ccccc2)ncc1-c1nnnn1-c1ccccc1	16.4 µM (active)
Cc1ccc(S(=O)(=O)N(C)c2ccc(OCC(=O)OCC(=O)N(CC#N)c3ccccc3)cc2)cc1	inactive
COc1ccc(C)cc1S(=O)(=O)Nc1cccc(Cl)c1Cl	inactive
Cc1ccc(S(=O)(=O)N(CC(O)CN2CCCCC2)c2cccc([N+](=O)[O-])c2)cc1 (stereo unspecified)	inactive
NC(=O)COc1ccc2c3c(c(=O)oc2c1)CCCCC3	inactive
Cc1c(O)cc(O)c2c(=O)c(-c3ccc(O)cc3)coc12	inactive
Cc1cc(OCc2cc(C(=O)NCc3cc(C(C)C)no3)no2)cc(C)c1Cl	inactive
Cc1ccc(C)c(NC(=O)Cn2ccn(-c3ccc(F)cc3)c(=O)c2=O)c1	inactive
Cc1cc(C)c2nc(N3CCC(C(=O)NCCN4CCOCC4)CC3)sc2c1	inactive
Cc1csc2nc(COc3ccc(NC(=O)COc4ccccc4)cc3)cc(=O)n12	inactive
COc1ccc(Cc2nc(-c3ccccn3)no2)cc1OC	inactive

Structure (SMILES)	Potency
COc1cc2c(cc1O)C(SC)=NC(C)(C)C2	29.1 µM (active)
CCN([C@H](CO)C(C)C)S(=O)(=O)c1ccccc1Br	inactive
Cn1c(=O)[nH]c(=O)c2c1nc(CN(Cc1ccccc1)Cc1ccccc1)n2CCN1CCOCC1	inactive
COc1ccc2oc(=O)cc(CN3CCOCC3)c2c1	inactive
CC(=O)Nc1ccn(Cc2c(F)cccc2Cl)n1	inactive
CCCNC(=O)c1cc(C2CCCN(C(=O)c3ccc4c(c3)CCO4)C2)on1 (stereo unspecified)	inactive
Cc1ccccc1N1CCN(C(=O)c2cccnc2)CC1	inactive
O=S(=O)(c1ccc(Sc2nnc3ccccn23)nc1)N1CCOCC1	inactive
Cc1cccc2c(=O)n3c(nc12)CCCCC3	inactive
COc1ccc2[nH]c(=O)c(CN(Cc3nnnn3CCc3ccccc3)CC3CCCO3)cc2c1 (stereo unspecified)	9.2 µM (active)
COc1cc(/C=C/C2=CC(C)(C)NC(=S)N2)cc(OC)c1OC	inactive
N#Cc1cnn2cc(CCN3CCOCC3)c(-c3ccc(F)cc3)nc12	inactive
COc1ccccc1N1CCN(C(=O)c2c(-c3c(Cl)cccc3Cl)noc2C)CC1	20.6 µM (active)
Cc1cc(Nc2ccc(C(=O)N3CCCCC3)cc2)c2cccc(C)c2n1	inactive
O=C(CCCCCNC(=O)c1ccccc1)N/N=C/c1ccccc1	inactive
O=C(COC(=O)c1cnccn1)Nc1cccc2ccccc12	inactive
COc1ccc(-n2nnnc2SCC(=O)NCc2cccs2)cc1	inactive
O=C(Nc1ccccc1)c1ccc2c(c1)OCCCO2	inactive
COc1cc(/C=N/NC(=O)CCc2n[nH]c(=O)[nH]c2=O)ccc1O	inactive
CNc1nc(-c2ccccc2)cc(-c2ccccc2)n1	inactive
Cc1c(CNC2CCCCC2)c(C(=O)O)c(C)n1Cc1cccc(Cl)c1	inactive
COc1cc(C=NNC(=O)c2cccnc2)ccc1OC(=O)c1ccccc1F	inactive
CCOC(=O)C1=C(C)NC(SC)=NC1c1ccccc1 (stereo unspecified)	inactive

Source: PubChem BioAssay AID686978 (National Center for Advancing Translational Sciences (NCATS), 2013)
